# Compound activity (PubChem)
# AmpC inh detg: qHTS Inhibitors of AmpC Beta-Lactamase (assay with detergent); P00811; AmpC hydrolysis of nitrocefin, absorbance 480 nm, 0.01% Triton; Potency, µM (titrated, usually from 114 µM), actives largely listed as inhibitors; 0.041% of 370,000 active; AID 485294, 2010; further: nearly all actives have a fitted effect of over 25% in size
# Target sequence (P00811 whole entry, looked up): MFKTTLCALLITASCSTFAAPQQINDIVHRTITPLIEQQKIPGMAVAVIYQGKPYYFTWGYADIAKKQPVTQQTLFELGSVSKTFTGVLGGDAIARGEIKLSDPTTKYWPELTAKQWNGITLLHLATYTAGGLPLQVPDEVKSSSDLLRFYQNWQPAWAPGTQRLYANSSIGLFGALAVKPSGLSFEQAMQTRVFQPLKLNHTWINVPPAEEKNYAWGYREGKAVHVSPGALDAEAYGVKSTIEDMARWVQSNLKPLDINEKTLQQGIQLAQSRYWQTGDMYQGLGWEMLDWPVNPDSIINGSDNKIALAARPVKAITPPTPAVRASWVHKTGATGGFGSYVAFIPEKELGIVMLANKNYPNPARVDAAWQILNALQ
#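 20 mM phosphate pH 7.0 + 0.01% (detergent screen) or 0.0001% Triton X-100; 5.3 nM AmpC reagent; cpd preinc 15 min RT; nitrocefin (800 uM stock) to start; A480 q20 s × 4 min; Activity was normalised to no-enzyme and no-compound control wells.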
# Sm TGR block: qHTS Assay for the Inhibitors of Schistosoma Mansoni Peroxiredoxins; Schistosoma mansoni thioredoxin glutathione reductase (TGR), Q962Y6; purified TGR, DTNB reduction, TNB absorbance 405 nm; Potency, µM (titrated, usually from 114 µM), most hits filed as inhibitors; 3% of 360,000 active; AID 485364, 2010; further: nearly all actives have a fitted effect of over 60% in size
#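 First, TGR (20 nM dispensed) and NADPH were mixed with compound. Second, a 15 min room-temperature incubation followed. Third, further NADPH and then DTNB were added to start the reaction. Finally, TNB absorbance was monitored kinetically.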
# FMDV antiviral: High Throughput Screening for Foot and Mouth Disease Virus Antivirals | Potency, µM (doses to about 57.9 µM), hits mostly inhibitors | FMDV antiviral cell-based qHTS | 1.2% of 410,000 active; calls by dose curve; tested in HEK293T cells; further: read-out not given here; nearly all actives have a fitted effect of over 45% in size
# AmpC inh no detg: qHTS Inhibitors of AmpC Beta-Lactamase (assay without detergent); P00811; AmpC nitrocefin hydrolysis, absorbance 480 nm, 0.0001% Triton; Potency, µM (doses to about 57.1 µM), usual class: inhibitors; 0.52% of 330,000 active; AID 485341, 2010; further: nearly all actives have a fitted effect of over 20% in size
#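 AmpC (5.3 nM in the dispensed reagent) in 20 mM phosphate pH 7.0 with 0.01% (detergent screen) or 0.0001% Triton X-100 was preincubated with compounds for 15 min at room temperature. Nitrocefin was then added from an 800 uM solution, and hydrolysis was followed at 480 nm.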
# AMA1 RON2 block: qHTS for Inhibitors of AMA1-RON; Towards Development of Antimalarial Drug Lead: Primary Screen; Plasmodium falciparum AMA1 (3D7) - RON2 peptide interaction; AlphaScreen AMA1-biotinylated RON2 peptide binding; Potency, µM (series often up to 58.2 µM), most hits filed as inhibitors; 0.2% of 360,000 active; further: nearly all actives have a fitted effect of over 45% in size
#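 AMA1 (3D7) with his tag at 25 nM final met compounds first, then biotinylated RON2 peptide at 25 nM; detection used donor plus acceptor beads, 10 µg/mL apiece, read by AlphaScreen after 30 min at room temperature.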
# Hits are given with their value; n = inactive; u = inconclusive; x = no result given; [ ] = dose if it differs, or a comment. This is a sample that favours compounds with a hit; in the whole collection about 4.1% have one here. Unless noted, the call rests on the fitted dose curve; in most records, active means well fitted curve in the direction sought with a large enough effect; inconclusive means small, poorly fitted or top-dose-only effect, or another doubt; inactive means no such curve, though single readings can be large; an effect the other way counts as inactive or inconclusive.
SMILES,AmpC inh detg,Sm TGR block,FMDV antiviral,AmpC inh no detg,AMA1 RON2 block
COc1cc(OC)cc(C(=O)NCC(c2cccs2)S(=O)(=O)c2ccc(F)c(C)c2)c1 (stereo not given),n,n,n,x,x
CCN1CCN(Cc2cc(C(C)(C)C)c(O)c(C(C)(C)C)c2)CC1,n,2.8µM,x,n,x
CC(C)(C)C(=O)[C@@H]1[C@@H]2C(=O)N(Cc3ccccc3)C(=O)[C@@H]2[C@H]2c3ccccc3C=CN12,n,u,x,n,x
Oc1ccc(C(c2nnnn2C2CCCCC2)N2CCOCC2)cc1 (stereo not given),n,2.82µM,n,n,n
CNc1cccc2c1C(=O)c1ccccc1C2=O,n,n,n,n,4µM
Cc1cccc(C2c3[nH]c4ccccc4c3CCN2Cc2cccn2-c2ncccn2)c1 (stereo not given),n,x,n,n,n
CCCc1nc2ccccc2n1CC(O)COc1ccc(C(=O)OC)cc1 (stereo not given),n,n,28.2µM,x,x
CCS(=O)(=O)c1nc(S(=O)(=O)c2ccc(Cl)cc2)c(N2CCOCC2)s1,n,22µM,n,n,n
COc1ccc(N(CC(=O)NCCSCc2ccco2)S(=O)(=O)c2ccccc2)cc1,n,u,n,n,n
Cc1cc(C(=O)COC(=O)c2ccccc2O)c(C)n1Cc1cccs1,u,n,28µM,n,n
Fc1ccccc1Cn1c(-c2ccccc2)nc2ccccc21,n,n,u,x,x
Cn1nc([N+](=O)[O-])c(C(C#N)c2nc3ccccc3n2C)c(Cl)c1=O (stereo not given),u,31.6µM,n,n,n
COc1cc2c(cc1OC)CN(C1CCCN(Cc3cccc(C(C)=O)c3)C1)CC2 (stereo not given),x,x,n,x,n
O=C(Nc1ccc(Oc2ccccc2)cc1)c1ccc(Cn2c(=O)[nH]c3ccsc3c2=O)cc1,n,n,n,16µM,n
O=C(c1ccc(Cl)cc1)[C@@H]1[C@@H]2C(=O)N(c3ccc(Cl)cc3)C(=O)[C@@H]2C2c3ccccc3C=NN21 (stereo not given in full),n,n,n,u,n
CN1C(=O)NC(=O)/C(=C/c2ccc([N+](=O)[O-])o2)C1=O,n,5µM,u,n,u
Cc1ccc(CN2CCN(/N=C\c3cccc([N+](=O)[O-])c3)CC2)cc1,n,n,u,n,14µM
COc1ccc(NC(=S)N(CCc2c(C)[nH]c3ccc(C)cc23)Cc2ccco2)cc1,u,n,n,18µM,n
COc1ccc(NC(=O)N2CC3(CCN(C(=O)c4cccc(F)c4)CC3)C2)cc1,x,x,n,x,x
O=C(NCCO)c1ccc2nc(-c3ccco3)c(-c3ccco3)nc2c1,n,1.8µM,n,n,u
COc1ccc(N/C(N)=N/c2nc(C)cc(C)n2)cc1,x,x,n,x,n
Cc1ccc(N(CC(=O)N/N=C/c2cccc(Br)c2)S(C)(=O)=O)cc1,n,n,u,14µM,n[11.6 µM]
Cc1oc(-c2ccc(Cl)cc2)nc1Cn1c(=O)cc(-c2ccccc2)c2c(C)nn(C)c21,n,n,n,x,x
CCC(C(=O)NCc1cc(OC)ccc1OC)n1nc(C)c2sc3ccccc3c2c1=O (stereo not given),n,n,n,x,x
Cc1c(/C=N/NC(=O)c2ccccc2O)c2ccccn2c1C(=O)c1ccc(F)cc1,n,n,25µM,n,n
SMILES,AmpC inh detg,Sm TGR block,FMDV antiviral,AmpC inh no detg,AMA1 RON2 block
COC/C=C/C1=CC2=CC(=O)C(C)(OC(=O)c3cnc4ccccc4n3)C(=O)C2=CN1CC1CC1 (stereo not given),x,x,n,x,n
COc1ccc(-c2cc3nc(C)c(CCC(=O)N4CCN(c5cc(C)ccc5C)CC4)c(C)n3n2)c(OC)c1,n,n,28µM,x,x
N#CC1=C(N)N(c2ccc(Br)cc2)C2=C(C(=O)CCC2)C1c1cccnc1 (stereo not given),n,40µM,n,n,n
O=C(c1cccnc1)C1CCCN(Cc2ccc3c(c2)CN(C(=O)c2cn4ccccc4n2)CCO3)C1 (stereo not given),x,x,n,x,x
COc1cc(CNc2nc(C)c(-c3ccn(C4Cc5ccccc5C4)n3)s2)cc2c1OCO2,x,x,n,x,x
NC(=O)C1(N2CCCCC2)CCN(Cc2nc(-c3cccs3)no2)CC1,n,n,35µM,n,n
N=C(N)SCc1ccc(O)c([N+](=O)[O-])c1,n,45µM,n,n,n
O=C(CCl)Nc1ccc(Oc2cnc3ccccc3n2)cc1,n,n,20µM,n,n
